# LmPK inh: blocks Leishmania mexicana pyruvate kinase activity; Q27686; purified LmPK, Kinase-Glo ATP luminescence, 1 h; Potency, µM (highest dose often 57.5 µM), without a hit: top-dose activity change, negative = inhibition, actives largely listed as inhibitors; actives 0.37% (n = 290,000); AID 1721; note: potency is the fitted concentration of half-maximal effect; % is set by controls: 0 for no effect and ±100 for the full control effect
#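 0.1 nM LmPK, 0.5 mM PEP, 0.1 mM ADP; 50 mM imidazole pH 7.2, 7 mM MgCl2, 50 mM KCl; 1 h RT. Kinase-Glo luminescence readout, normalized to no-enzyme (full inhibition) and uninhibited wells.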
# FBPA Giardia inh: inhibitors of Giardia lamblia fructose-1,6-bisphosphate aldolase. A8B2U2. purified Giardia FBPA. Potency, µM (doses to about 59.6 µM), inactives show top-dose activity, negative = inhibition, usual class: inhibitors. actives 0.71% (n = 290,000); note: potency is the fitted concentration of half-maximal effect; % is set by controls: 0 for no effect and ±100 for the full control effect; nearly all actives have a fitted effect of over 55% in size
# Target sequence (A8B2U2 whole entry, looked up): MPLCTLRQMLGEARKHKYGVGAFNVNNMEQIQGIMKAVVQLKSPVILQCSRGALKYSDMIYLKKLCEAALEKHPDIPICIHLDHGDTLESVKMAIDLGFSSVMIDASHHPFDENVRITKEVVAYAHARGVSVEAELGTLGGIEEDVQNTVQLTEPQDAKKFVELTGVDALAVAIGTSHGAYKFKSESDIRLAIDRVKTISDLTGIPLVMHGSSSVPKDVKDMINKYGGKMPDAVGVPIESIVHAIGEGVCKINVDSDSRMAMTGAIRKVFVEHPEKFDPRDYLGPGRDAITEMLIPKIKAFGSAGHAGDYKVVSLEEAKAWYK
#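 Giardia FBPA (40 nM reagent) was preincubated 10 min at RT with compound (up to 57.5 uM final), then substrate plus GAPDH/TPI/NAD/arsenate coupling system with diaphorase/resazurin was added; resorufin fluorescence (525/598 nm) was read after 20 min.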
# Shiga inhibitor: inhibitors of Shiga toxin in Vero cells; Vero cells, Shiga toxin protein synthesis inhibition reporter; inhibition, % at 38.7 µM; actives 9.2% (n = 290,000); in the data active = inhibition mostly above about 28%, no sharp cut-off; inactive = mostly below about 43%; note: 0% is about no effect
# Cycloheximide cs: counter-screen hit for Shiga toxin inhibitors, cycloheximide; cell reporter, cycloheximide protein synthesis inhibition counterscreen; max response, %; actives 12% (n = 300,000); AID 2314; in the data active = max response mostly above about 13%, no sharp cut-off; inactive = mostly below about 14%; note: read at 38.3 µM for the half of the compounds with a filed dose; 0% is about no effect
# NS1 inh: blocks influenza NS1 protein function; AID 2326; Potency, µM (top dose mostly 46.1 µM), for the others: at the top dose activity, positive = more growth; actives 0.4% (n = 270,000); calls by dose curve; note: potency is the fitted concentration of half-maximal effect; actives are rising curves; nearly all actives have a fitted effect of over 50% in size
#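 OD600 was taken as the measure of yeast growth restored by compound in an NS1-expressing S. cerevisiae strain. Cells had been washed out of glucose medium and diluted 1:100 into galactose -URA medium, pH 6.0.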
# * = called active by the depositor; i = inactive; ? = inconclusive; · = no result given; [ ] = another dose, or the depositor's remark. Sampled rows, rich in hits. Any-hit rate of the full collection: about 14%. Unless noted, calls come from the whole dose curve; as a rule, active = well fitted curve in the direction sought with a large enough effect; inconclusive = small, poorly fitted or top-dose-only effect, or another doubt; inactive = no such curve, though single readings can be large; an effect the other way counts as inactive or inconclusive.
SMILES,LmPK inh,FBPA Giardia inh,Shiga inhibitor,Cycloheximide cs,NS1 inh
O=C(Nc1ccc(N2CCCC2)cc1)c1cccc(Cl)c1Cl,-4%,9%,71*,25*,3%
NS(=O)(=O)c1ccc(N=Nc2ncccc2O)cc1,·,·,·,·,8%
Cc1ccsc1C(=O)OCC(=O)NCCC1=CCCCC1,-1%,1%,35,22*,-1%
CC1(C)CC(=O)c2cnc(N3CCc4ccccc4C3)nc2C1,-1%,5%,89*,24*,0%
O=C(N/N=C/c1ccc([N+](=O)[O-])o1)c1ccncc1,-1%,?,5,8,0%
CC(C)c1ccc(OCC(=O)N(c2ccccn2)C2CCCCC2)cc1,2%,-2%,19,17*,-36%
O=C(OCC(=O)N1CCOCC1)c1ccc(Cl)cc1[N+](=O)[O-],-7%,-6%,47*,24*,-6%
COc1cc(/C=N\Nc2nc3ccccc3o2)cc(OC)c1OC,-10%,-18%,110*,40*,3%
O=C(Nc1nccs1)c1ccc([N+](=O)[O-])cc1,6%,2%,30,17,1%
COc1ccc2cc(C(C)CO)ccc2c1 (centres undefined),·,1%,·,·,·
O=C(NCc1ccccn1)Nc1ccc(Cl)cc1Cl,-4%,-2%,66*,37*,-2%
Nc1nc(N)c(N=Nc2ccc([As](=O)(O)O)c(O)c2)c(N)n1,·,·,·,·,-10%
CCOc1ccc(/C=C/C(=O)Nc2cccc(C(C)=O)c2)cc1,1%,-7%,64*,27*,-3%
CC1Oc2ccccc2C=C1/C=N\NC(=O)c1cccnc1 (centres undefined),-16%,0%,53*,20*,-6%
O=[N+]([O-])c1cccc(-n2nncc2-c2ccccc2)c1,4%,15%,-8,-2,-13%
COC(=O)c1cnn(-c2ccccc2)c1C(OC)OC,-11%,-1%,19,1,0%
CCC(O)c1cc2c(cc1NC(=O)c1cccs1)OCCO2 (centres undefined),3%,-4%,-8,2,-13%
NC(=O)c1ccc(NC(=O)Nc2ccc3c(c2)OCO3)cc1,-10%,·,47*,34*,4%
CO[C@H]1COC(=O)C/C=C\[C@H](C)[C@H](OC)COC(=O)[C@@H](C)NC(=O)C/C=C\[C@@H]1C,·,1%[12.9 µM],·,·,·
CC(=O)OC[C@@H]1O[C@@H](O/N=C2/C[C@@H](O)[C@@H](O)[C@@H]3[C@@H]4C(=O)N(C5CCCCC5)C(=O)[C@H]4CC[C@@H]23)[C@H](OC(C)=O)[C@H](OC(C)=O)[C@@H]1OC(C)=O,·,1%[12.9 µM],·,·,·
N=C1C(c2ccccc2)=C(O)CN1Cc1ccco1,-3%,6%,9,2,-3%
Nc1sc(-c2ccccc2)cc1C(=O)O,1%,-3%,55*,29*,22%
Cc1ccc(-n2c(=S)[nH]c3c(oc4ccccc43)c2=O)cc1,7%,14%,69*,40*,22%
Cc1ccccc1Nc1nc(N)nc(CSc2n[nH]c(N)n2)n1,-7%,4%,10,9,2%
Cc1ccc(SCc2cc(=O)n(C)[nH]2)cc1,-2%,-6%,55*,8,·
SMILES,LmPK inh,FBPA Giardia inh,Shiga inhibitor,Cycloheximide cs,NS1 inh
CC(C)(C)c1ccc(/C=N/NC(=S)NC2CCCCC2)cc1,2%,-1%,47*,14,-1%
COc1ccc(OCC(=O)N/N=C2\CCCc3ccccc32)cc1,2%,4%,-21,0,-8%
CCN(CC)c1ccc(NC(=O)Nc2cccc3ccccc23)cc1,0%,-2%,30,15*,1%
CC(C)CCCN1C(Nc2ccccc2)=NC[C@@H]1C,-3%,0%,-8,0,-5%
CCOC(=O)C1CCN(Cc2cccc(OCc3ccccc3)c2)CC1,-1%,-28%,-4,-4,-4%
O=C(NC1CCCCC1)C(=O)c1c[nH]c2ccccc12,-1%,·,69*,32*,-18%
COc1ccc(C2=NS(=O)(=O)N(C)C(C(=O)N3CCN(C)CC3)=C2)cc1,-7%,11%,-3,-3,1%
COc1ccc(S(=O)(=O)N2CCC(C(=O)NCCC(=O)Nc3cccc(Cl)c3)CC2)cc1,6%,5%,-5,-3,-1%
CCOc1ccc(-c2c(C(=O)N/N=C(\C)c3cccnc3)nnn2-c2nonc2N)cc1,5%,-6%,-13,-2,?
CCOc1cc(/C=C(\C#N)C(=O)Nc2cccc(C(=O)O)c2)cc(Br)c1OC(=O)c1ccc(OC)cc1,-1%,-15%,31*,11,-1%
COc1ccc(/C=N/NC(=O)c2nc(-c3ccccc3)cc(-c3ccccc3)n2)cc1O,0%,-6%,11,29*,6%

# Compound activity deposited in PubChem BioAssay by National Center for Advancing Translational Sciences (NCATS).
